Test systems include HCT-15 colon; HT29 colon; SNB-75 CNS; SNB-19 CNS; U251 CNS; PC-3 prostate; SK-MEL-5 melanoma; UACC-62 melanoma; LOX IMVI melanoma; SK-MEL-28 melanoma; SK-MEL-2 melanoma; EKVX NSCLC; SN12C renal; UO-31 renal; TK-10 renal; ACHN renal; CAKI-1 renal; A498 renal; CCRF-CEM leukemia; MOLT-4 leukemia.
Holding throughout (test): NCI-60 one-dose screen, 48 h (100 = growth as untreated, 0 = no growth, -100 = all killed)
Conditions in all cases: 10 µM unless noted

This is part of a sample that, as a whole, favours compounds with a hit. Of some 83,000 tested, about 20% had one in any assay.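 Cells were grown in 96-well plates and exposed to the test compound at a single concentration for 48 hours; results are reported as percent growth, with values below 10 considered active.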 Unmarked numbers belong to inactive results. Activity calls are given as the source filed them.

With `CC(=O)Oc1cccc(OC(C)=O)c1OC(C)=O`, the growth was 101% in the experiment on HCT-15 colon; 110% in the experiment on HT29 colon; 88.4% in the experiment on SNB-75 CNS; 105% in the experiment with SNB-19 CNS; 95.6% with U251 CNS; 89.6% with PC-3 prostate. Moreover, the growth in the experiment with SK-MEL-5 melanoma was 93.8%; with UACC-62 melanoma, 96.8%; in the experiment on LOX IMVI melanoma, 95.2%; in the experiment with SK-MEL-28 melanoma it was 104%; with SK-MEL-2 melanoma it was 103%; in the experiment on EKVX NSCLC, 95.4%. Further, the growth with SN12C renal was 99.4%; in the experiment on UO-31 renal, 76.6%; in the experiment on TK-10 renal it was 107%; in the experiment with ACHN renal, 102%; with CAKI-1 renal, 84%; with A498 renal, 87.3%. The growth is 100% with CCRF-CEM leukemia and 82.4% with MOLT-4 leukemia.

For `COc1cc(-n2nc(C(=O)Nc3ccc(C(=O)O)cc3)nc2-c2ccccc2)cc(OC)c1OC`, the growth was 89.3% in the experiment with HCT-15 colon; 103% with HT29 colon; 94.1% with SNB-75 CNS; 91.9% in the experiment on SNB-19 CNS; 102% in the experiment with U251 CNS; 71.3% in the experiment with PC-3 prostate. Further, the growth is 107% in the experiment with SK-MEL-5 melanoma; 95.1% in the experiment on UACC-62 melanoma; 101% with LOX IMVI melanoma; 115% with SK-MEL-28 melanoma; 106% in the experiment on SK-MEL-2 melanoma; 53% with EKVX NSCLC. For the same compound, the growth was 82.1% in the experiment on SN12C renal; 58.6% in the experiment with UO-31 renal; 79.1% in the experiment on TK-10 renal; 36.1% in the experiment on ACHN renal; 52.2% with CAKI-1 renal; 62.9% with A498 renal. In addition, the growth with CCRF-CEM leukemia is 89%; with MOLT-4 leukemia, 95.8%.

As for `COC(=O)c1ccc(C)cc1`, the growth in the experiment on HCT-15 colon was 105%; in the experiment with HT29 colon, 98.6%; with SNB-75 CNS it was 89.2%; with SNB-19 CNS, 115%; in the experiment with U251 CNS, 94.9%; in the experiment with PC-3 prostate it was 97.5%. The growth in the experiment with SK-MEL-5 melanoma is 103%; in the experiment on UACC-62 melanoma it was 106%; in the experiment on LOX IMVI melanoma it was 99.5%; in the experiment on SK-MEL-28 melanoma, 113%; in the experiment on SK-MEL-2 melanoma it was 106%; with EKVX NSCLC, 98.3%. Besides, the growth was 107% in the experiment with SN12C renal; 101% in the experiment with UO-31 renal; -16.3% (active) in the experiment with TK-10 renal; 116% with ACHN renal; 97% with CAKI-1 renal; 79.9% in the experiment with A498 renal. Further, the figures for the growth in the experiment on CCRF-CEM leukemia and in the experiment with MOLT-4 leukemia were 101% and 103%, respectively.

`COC(=O)CCCCN=Cc1c(O)c(O)c(C(C)C)c2cc(C)c(-c3c(C)cc4c(C(C)C)c(O)c(O)c(C=NCCCCC(=O)OC)c4c3O)c(O)c12`: the growth is 11.1% in the experiment with HCT-15 colon; 4.56% (active) in the experiment with HT29 colon; 42.6% in the experiment with SNB-75 CNS; 17.6% in the experiment on SNB-19 CNS; 11.1% in the experiment on U251 CNS; 12.1% with PC-3 prostate. Besides, the growth in the experiment on SK-MEL-5 melanoma was 28.6%; in the experiment on UACC-62 melanoma, 33.5%; in the experiment on LOX IMVI melanoma it was 17.4%; in the experiment on SK-MEL-28 melanoma, 31.1%; in the experiment with SK-MEL-2 melanoma it was 17.3%; in the experiment with EKVX NSCLC, 14.4%. The growth was 16.1% with SN12C renal; 14.7% with UO-31 renal; 12.6% in the experiment with TK-10 renal; 13.4% with ACHN renal; 50.8% with CAKI-1 renal; 12.2% in the experiment with A498 renal. The values for the growth in the experiment on CCRF-CEM leukemia and with MOLT-4 leukemia were 18.4% and 14.4%, respectively.

Regarding `COc1ccc(/C(=N\O)c2cc(OC)c(OC)c(OC)c2)c(OC)c1N`, the growth was 11.3% with HCT-15 colon; 4.28% (active) with HT29 colon; -8.55% (active) in the experiment on SNB-75 CNS; 32.8% in the experiment with SNB-19 CNS; 18.3% with U251 CNS; 20.9% in the experiment with PC-3 prostate. Further, the growth was 11.3% in the experiment with SK-MEL-5 melanoma; 30% in the experiment on UACC-62 melanoma; 42.5% in the experiment with LOX IMVI melanoma; 59.3% with SK-MEL-28 melanoma; 35.1% with SK-MEL-2 melanoma; 47.3% in the experiment on EKVX NSCLC. Further, the growth with SN12C renal is 44.4%; with UO-31 renal, 50.3%; in the experiment with TK-10 renal, 9.72% (active); in the experiment with ACHN renal, 40.5%; in the experiment on CAKI-1 renal, 28.1%; in the experiment with A498 renal, -19.3% (active). For the same compound, the values for the growth in the experiment on CCRF-CEM leukemia and in the experiment on MOLT-4 leukemia were 12.6% and 24.1%, respectively.

Take `CC(=O)N1Cc2ccccc2C(C)Cc2cc(Cl)ccc21` (stereo not given): the growth in the experiment on HCT-15 colon was 105%; with HT29 colon it was 97.6%; with SNB-75 CNS it was 101%; in the experiment on SNB-19 CNS, 101%; with U251 CNS, 105%; in the experiment with PC-3 prostate, 95.8%. The growth is 103% with SK-MEL-5 melanoma; 98% in the experiment with UACC-62 melanoma; 105% with LOX IMVI melanoma; 112% in the experiment on SK-MEL-28 melanoma; 105% in the experiment on SK-MEL-2 melanoma; 94.5% with EKVX NSCLC. Moreover, the growth was 104% in the experiment on SN12C renal; 97.8% in the experiment on UO-31 renal; 98.4% in the experiment with TK-10 renal; 109% with ACHN renal; 90% with CAKI-1 renal; 75.7% in the experiment with A498 renal. For the same compound, the growth in the experiment on CCRF-CEM leukemia was 110%; in the experiment on MOLT-4 leukemia it was 97%.

Take `NC(=O)c1c(NC(=O)c2ccc3c(c2)OCO3)sc2c1CCC(=O)C2`: the growth in the experiment on HCT-15 colon was -40.5% (active); with HT29 colon it was -45.5% (active); in the experiment on SNB-75 CNS it was -12.6% (active); in the experiment on SNB-19 CNS, 14.3%; in the experiment on U251 CNS, -9.21% (active); in the experiment on PC-3 prostate, 3.13% (active). Moreover, the growth in the experiment with SK-MEL-5 melanoma was -94.2% (active); with UACC-62 melanoma, -37.8% (active); with LOX IMVI melanoma it was 15%; with SK-MEL-28 melanoma it was -38.7% (active); with SK-MEL-2 melanoma, -57.8% (active); with EKVX NSCLC it was 5.58% (active). The growth with SN12C renal is 8.18% (active); in the experiment with UO-31 renal, -93.4% (active); in the experiment with TK-10 renal, -20.2% (active); in the experiment with ACHN renal, -57.7% (active); in the experiment with CAKI-1 renal, -80% (active); with A498 renal, -3.77% (active). Besides, the growth in the experiment on CCRF-CEM leukemia is -33.3% (active); in the experiment on MOLT-4 leukemia it was -20.8% (active).

The values are drawn from PubChem BioAssay (NCI).
